USP8 block: human USP8 deubiquitinase inhibition; P40818; purified USP8, Ub-rhodamine cleavage fluorescence, 30 min; inhibition, % at 20 µM; hit rate 4.2% among 47,000
USP30 block: inhibitors of human USP30 deubiquitinase; purified USP30, Ub-rhodamine cleavage fluorescence; Q70CQ3; inhibition, % at 25 µM; hit rate 5.3% among 47,000
Target sequence (Q70CQ3 whole entry, looked up): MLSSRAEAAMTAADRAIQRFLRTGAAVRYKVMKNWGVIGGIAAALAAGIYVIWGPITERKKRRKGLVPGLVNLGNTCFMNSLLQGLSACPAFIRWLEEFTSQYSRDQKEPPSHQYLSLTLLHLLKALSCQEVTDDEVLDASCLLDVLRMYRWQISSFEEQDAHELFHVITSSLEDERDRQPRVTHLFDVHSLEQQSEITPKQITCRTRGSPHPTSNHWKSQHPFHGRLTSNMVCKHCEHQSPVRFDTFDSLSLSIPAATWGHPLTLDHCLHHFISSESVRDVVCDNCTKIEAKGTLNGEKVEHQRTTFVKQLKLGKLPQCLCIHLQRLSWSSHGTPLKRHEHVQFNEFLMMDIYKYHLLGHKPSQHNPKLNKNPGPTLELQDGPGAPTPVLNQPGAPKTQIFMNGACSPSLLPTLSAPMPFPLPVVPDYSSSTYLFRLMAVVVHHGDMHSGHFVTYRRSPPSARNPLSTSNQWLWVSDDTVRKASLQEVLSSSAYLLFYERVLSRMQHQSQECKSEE
USP17 block: inhibitors of human USP17 deubiquitinase; inhibition, % at 50 µM; purified USP17, Ub-rhodamine cleavage fluorescence, 3 h; hit rate 6.5% among 47,000
USP28 block: blocks human USP28 ubiquitin-rhodamine cleavage. purified USP28, Ub-rhodamine cleavage fluorescence, 30 min. inhibition, % at 25 µM. hit rate 3% among 47,000. AID 1645857. Q96RU2
Numbers stand for hits; . = inactive; / = no result given. Sampled rows, rich in hits. Any-hit rate of the full collection: about 13%. Cut-off read from the data, not from the text of the source: active = inhibition above about 30%; inactive = the rest.

SMILES | USP8 block | USP30 block | USP17 block | USP28 block
O=C(COC(=O)c1ccc2[nH]c3c(c2c1)CCCC3)Nc1ccc2c(c1)OCO2 | 40.8 | 42.1 | 66.3 | .
Cc1cccc(S(=O)(=O)N2CCCN(c3nc4cccnc4s3)CC2)c1 | . | . | . | .
CCC(=O)N(C1CCOCC1)C1CCN(S(=O)(=O)c2ccc(C)cc2C)CC1 | . | . | . | .
CC(=O)N1CCN(c2nc3c(s2)CC(C(=O)NCc2ccc(F)cc2)CC3)CC1 (stereo unspecified) | . | . | . | .
CCOc1ccc2[nH]c3c(=O)n(CCN4CCNCC4)cnc3c2c1 | . | . | . | .
CCC(C(=O)Nc1ncc2c(n1)CC(c1ccccc1)CC2=O)c1ccccc1 (stereo unspecified) | . | . | . | .
O=C(Cc1noc(-c2ccccc2)n1)Nc1ccccc1 | . | . | . | .
CC(=O)Nc1ccc(-c2noc(C3CCN(C(=O)Cc4ccccc4C)CC3)n2)cc1 | . | . | . | .
Cn1c(=O)n(CC(=O)NC2CC2)c(=O)c2cnc(-c3ccc(Cl)cc3)nc21 | . | . | . | .
CC1CCC(NC(=O)C2CCN(S(=O)(=O)c3ccc4c(c3)OCCCO4)CC2)CC1 (stereo unspecified) | . | . | . | .
CCN(CC)C(=O)Cn1cc(S(=O)(=O)Cc2c(F)cccc2Cl)c2ccccc21 | . | 37.7 | . | .
Cc1ccc(NC(=O)Cn2cc(S(=O)(=O)N3CCCCC3)ccc2=O)cc1 | . | 44 | . | .
O=C(Cn1cc(S(=O)(=O)Cc2ccccc2F)c2ccccc21)N1CCCCC1 | . | . | . | .
Cc1c(Cl)cccc1NC(=O)Cn1cc(C(=O)C2CC2)c2ccccc21 | 86 | . | . | .
CCn1c(CNc2ccc(Cl)cc2)nnc1SCC(=O)Nc1ccccc1 | . | . | . | 63.7
O=C(COc1ccc(C(=O)OCc2csc(-c3ccccc3)n2)cc1)Nc1cccc(C(F)(F)F)c1 | . | 33 | 31 | .
O=C(Cn1nnc(-c2ccc(F)cc2)n1)NCCc1ccccc1 | . | . | 74 | .
O=C(Cn1cnc(-c2noc(-c3cccc(F)c3)n2)c1)Nc1ccccc1 | 65 | . | . | .
Cc1ccc(-n2c(SCc3ccc(C#N)cc3)nnc2-c2ccccn2)cc1 | . | 38 | . | .
Cc1nc(-c2ncc(C)[nH]2)cc(C2CCCN(Cc3cscn3)C2)n1 (stereo unspecified) | . | . | . | .
O=C1NCCN(C(=O)CCn2ccccc2=O)CC1Cc1ccc(-c2ccccc2)cc1 (stereo unspecified) | 42 | . | . | .
CCn1ncc(-c2ccnc3cc(C(=O)N4CCN(Cc5ccc(F)cc5)CC4)nn23)c1C | 60 | . | . | .
COC(=O)c1sccc1NC(=O)c1cccs1 | . | . | 30 | .
CN1CC(=O)N2C(c3ccccc3)c3[nH]c4ccccc4c3C[C@@H]2C1=O (stereo partly specified) | . | . | . | .
Cc1cc(F)ccc1NC(=O)c1cnc(N2CCCC2)nc1C | . | . | . | .
SMILES | USP8 block | USP30 block | USP17 block | USP28 block
CCc1ccc(NC(=O)CCNS(=O)(=O)c2ccc3c(c2)CCN3C(C)=O)cc1 | . | . | . | .
CCOc1ccc2nc(NC(=O)C3Cc4ccccc4CN3S(=O)(=O)c3ccc(C)cc3)sc2c1 (stereo unspecified) | . | . | . | .
Cc1nc(Nc2ncccn2)cc(C2CCCN2)n1 (stereo unspecified) | . | . | . | 30
Cn1cc(C(=O)N2CC[C@@H]3[C@@H]2CCN3Cc2ccco2)cn1 | . | . | . | .
O=C(COC(=O)C1(c2ccc(Cl)cc2)CCCC1)Nc1ccc2c(c1)OCO2 | 36 | 48 | . | .
CCn1nc(C)cc1C(=O)N1C[C@@H]2C[C@@H](c3nc(C)no3)O[C@@H]2C1 | . | . | . | .
COc1ccc(C(=O)Nc2c(C(=O)N3CCN(C)CC3)oc3ccccc23)cc1 | . | . | . | .
CN1C(=O)c2cc(NC(=O)C3CCCCC3)ccc2N2CCN=C12 | . | . | . | .
CS(=O)(=O)c1ccc(Cl)c(NC(=O)COC(=O)c2ccc3[nH]c4c(c3c2)CCCC4)c1 | . | 34.7 | / | .
CCn1c(CN2CCCC(c3nc(-c4cccnc4)n[nH]3)C2)nc2ccccc21 (stereo unspecified) | . | . | . | 71
Cc1sc2ncn3c(=O)n(CC(=O)Nc4ccc(F)c(Cl)c4)nc3c2c1C | . | . | 53 | .
O=C(Cc1ccc2c(c1)CCO2)Nc1ccc(-c2cn3ccsc3n2)cc1 | . | . | 36.2 | .
COC(=O)CNC(=O)c1cnc(Nc2ccccc2OC)c2ccccc12 | . | . | 30.8 | .
Cc1ccc(CNC(=O)c2nc(-c3cn(-c4ccccc4)nc3C)no2)cc1 | . | . | . | .
CCc1ccc(NC(=O)Cn2c(=O)n(Cc3ccccc3)c(=O)c3nn(CC)cc32)cc1 | 98.2 | 77.7 | 73.4 | .
Cc1cccc(C(=O)Nc2noc3nc(C)ccc23)c1 | . | / | 36 | /
COc1ccc2[nH]c3c(=O)n(Cc4ccncc4)cnc3c2c1 | . | . | . | .
COc1cccc(OC)c1OCCCCn1c(-c2ccc(Cl)cc2)nc2ccccc2c1=O | . | . | . | .
Cc1cc2c(=O)oc(-c3ccccc3Br)nc2s1 | 44 | . | . | .
Cc1ccc(NC(=O)CSc2nccn(-c3ccc(C)c(F)c3)c2=O)cc1F | . | . | . | .
Cc1nnc2c(N3CCN(c4cccc(C(F)(F)F)c4)CC3)nc3ccccc3n12 | . | . | . | .
Cc1cccc2cc3c(nc12)N(C(=O)C1CC1)CC3 | . | . | 35 | .
Cc1ccc(C(C(=O)NCc2ccco2)N(Cc2ccccc2F)C(=O)/C=C\C(=O)Nc2cccc(C)c2)cc1 (stereo unspecified) | . | . | . | .
CC(C)C(NC(=O)c1ccc(C(C)(C)C)cc1)C(=O)OCC(=O)c1c[nH]c2ccccc12 (stereo unspecified) | . | . | . | .
Cc1cc(N2CC(C)OC2=O)nc(C2CCN(C(=O)C(C)(C)C)CC2)n1 (stereo unspecified) | . | . | . | .
N#Cc1ccccc1Cn1c(=O)n(CCCCC(=O)NCCc2ccccc2)c(=O)c2ccccc21 | . | . | 78 | .
Cc1cc(NC(=O)COc2cccc(C(F)(F)F)c2)no1 | . | . | 48 | .
O=C(Nc1ccccc1Cc1ccccc1)c1nc2n(n1)-c1ccccc1S(=O)(=O)N2 | 59 | . | . | .
COc1ccccc1Nc1ncc(C(=O)NCCc2ccc(Cl)cc2)c2ccccc12 | 37.3 | . | 80.9 | .
COc1ccccc1CNc1nnc(-c2nc(C3CC3)no2)c2ccccc12 | . | 34 | . | .
